“And” between values parts separate entries of the source, which are not always exact repeats. Equal entries are not always repeated. The campaign covered roughly 5,500 compounds. About 2,000 (36%) were called active. About 18% were inconclusive and are not listed. This is one part of the list. Values without a mark were called inactive. No stated cut-off is given here; in the data, active means normalized growth mostly below about 0.91 (no sharp cut-off); inconclusive means no clear call, values can overlap the other calls; inactive means mostly above about 0.92.
Experiment: chemical genetic growth profiling, strain panel (AID 1159580);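 further: tested at 20 µM; growth read once vehicle control cultures reached saturation at 30 °C; 1 = growth at the plate median or of vehicle wells; lower values mean less growth of the strain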
Details: growth OD

Q: With O=C1OC(=O)C2C3CCC(O3)C12 (stereo not given) as the molecule, how does the normalized growth (S. cerevisiae deletion strains, locus YKL009W, strain mrt4, hits give low values) read?
A: 0.895

Q: And the normalized growth (S. cerevisiae deletion strains, locus YKL068W, hits give low values)?
A: 1

Q: What about the normalized growth (S. cerevisiae deletion strains, locus YKL085W, strain MDH1 (second series), hits give low values) of the same molecule?
A: 1.01

Q: What about the normalized growth (S. cerevisiae deletion strains, locus YKL085W, strain MDH1, hits give low values) of the same molecule?
A: 1.01

Q: What about the normalized growth (S. cerevisiae deletion strains, locus YKL160W, strain elf1, hits give low values) of the same molecule?
A: 1.04

Q: What about the normalized growth (S. cerevisiae deletion strains, locus YKL190W, strain CNB1, hits give low values) of the same molecule?
A: 0.991

Q: And the normalized growth (S. cerevisiae deletion strains, locus YKR001C, strain vps1, hits give low values)?
A: 0.95

Q: And the normalized growth (S. cerevisiae deletion strains, locus YKR026C, strain gcn3, hits give low values)?
A: 1

Q: And the normalized growth (S. cerevisiae deletion strains, locus YKR091W, strain srl3, hits give low values)?
A: 1.01

Q: What about the normalized growth (S. cerevisiae deletion strains, locus YLL001W, strain dnm1, hits give low values) of the same molecule?
A: 0.995

Q: What about the normalized growth (S. cerevisiae deletion strains, locus YLL026W, hits give low values) of the same molecule?
A: 1

Q: What about the normalized growth (S. cerevisiae deletion strains, locus YLL041C, strain sdh2, hits give low values) of the same molecule?
A: 1.02

Q: What about the normalized growth (S. cerevisiae deletion strains, locus YLR027C, strain aat2, hits give low values) of the same molecule?
A: 0.994

Q: And the normalized growth (S. cerevisiae deletion strains, locus YLR039C, strain RIC1, hits give low values)?
A: 1.06

Q: And the normalized growth (S. cerevisiae deletion strains, locus YLR058C, strain SHM2, hits give low values)?
A: 1.01

Q: What about the normalized growth (S. cerevisiae deletion strains, locus YLR102C, strain apc9, hits give low values) of the same molecule?
A: 0.972

Q: And the normalized growth (S. cerevisiae deletion strains, locus YLR113W, strain HOG1, hits give low values)?
A: 0.843 (active)

Q: What about the normalized growth (S. cerevisiae deletion strains, locus YLR221C, strain rsa3, hits give low values) of the same molecule?
A: 0.983

Q: And the normalized growth (S. cerevisiae deletion strains, locus YLR258W, strain gsy2, hits give low values)?
A: 1.02

Q: What about the normalized growth (S. cerevisiae deletion strains, locus YLR262C, strain YPT6 (second series), hits give low values) of the same molecule?
A: 1.06

Q: And the normalized growth (S. cerevisiae deletion strains, locus YLR262C, strain YPT6, hits give low values)?
A: 1.06

Q: What about the normalized growth (S. cerevisiae deletion strains, locus YLR268W, strain sec22, hits give low values) of the same molecule?
A: 0.979

Q: And the normalized growth (S. cerevisiae deletion strains, locus YLR320W, strain mms22, hits give low values)?
A: 1

Q: And the normalized growth (S. cerevisiae deletion strains, locus YLR330W, strain CHS5, hits give low values)?
A: 1

Q: What about the normalized growth (S. cerevisiae deletion strains, locus YLR342W, strain FKS1 (second series), hits give low values) of the same molecule?
A: 1.02

Q: And the normalized growth (S. cerevisiae deletion strains, locus YLR342W, strain FKS1, hits give low values)?
A: 1.03

Q: And the normalized growth (S. cerevisiae deletion strains, locus YLR357W, strain rsc2, hits give low values)?
A: 1.01

Q: What about the normalized growth (S. cerevisiae deletion strains, locus YLR370C, strain arc18, hits give low values) of the same molecule?
A: 0.999

Q: What about the normalized growth (S. cerevisiae deletion strains, locus YLR371W, strain rom2, hits give low values) of the same molecule?
A: 0.959

Q: What about the normalized growth (S. cerevisiae deletion strains, locus YLR384C, strain iki3, hits give low values) of the same molecule?
A: 1.01

Q: And the normalized growth (S. cerevisiae deletion strains, locus YLR418C, strain cdc73, hits give low values)?
A: 0.928

Q: What about the normalized growth (S. cerevisiae deletion strains, locus YML016C, strain PPZ1, hits give low values) of the same molecule?
A: 1.01

Q: And the normalized growth (S. cerevisiae deletion strains, locus YML032C, strain rad52, hits give low values)?
A: 0.968

Q: What about the normalized growth (S. cerevisiae deletion strains, locus YML120C, strain ndi1, hits give low values) of the same molecule?
A: 0.998

Q: And the normalized growth (S. cerevisiae deletion strains, locus YML124C, strain tub3, hits give low values)?
A: 0.986

Q: And the normalized growth (S. cerevisiae deletion strains, locus YMR058W, strain fet3, hits give low values)?
A: 1

Q: And the normalized growth (S. cerevisiae deletion strains, locus YMR078C, strain ctf18, hits give low values)?
A: 0.963

Q: And the normalized growth (S. cerevisiae deletion strains, locus YMR125W, strain sto1, hits give low values)?
A: 1.01

Q: And the normalized growth (S. cerevisiae deletion strains, locus YMR129W, hits give low values)?
A: 1

Q: And the normalized growth (S. cerevisiae deletion strains, locus YMR205C, strain PFK2, hits give low values)?
A: 1.03

Q: What about the normalized growth (S. cerevisiae deletion strains, locus YMR223W, strain ubp8, hits give low values) of the same molecule?
A: 0.989

Q: What about the normalized growth (S. cerevisiae deletion strains, locus YMR231W, strain pep5, hits give low values) of the same molecule?
A: 0.988

Q: And the normalized growth (S. cerevisiae deletion strains, locus YMR263W, strain SAP30, hits give low values)?
A: 1.03

Q: What about the normalized growth (S. cerevisiae deletion strains, locus YMR307W, strain GAS1, hits give low values) of the same molecule?
A: 1.02

Q: And the normalized growth (S. cerevisiae deletion strains, locus YNL067W, strain RPL9B, hits give low values)?
A: 1.01

Q: And the normalized growth (S. cerevisiae deletion strains, locus YNL071W, strain lat1, hits give low values)?
A: 1

Q: And the normalized growth (S. cerevisiae deletion strains, locus YNL128W, strain TEP1, hits give low values)?
A: 1.01

Q: What about the normalized growth (S. cerevisiae deletion strains, locus YNL153C, strain GIM3, hits give low values) of the same molecule?
A: 1.01

Q: What about the normalized growth (S. cerevisiae deletion strains, locus YNL175C, strain NOP13, hits give low values) of the same molecule?
A: 1.02

Q: What about the normalized growth (S. cerevisiae deletion strains, locus YNL183C, strain NPR1, hits give low values) of the same molecule?
A: 0.887

Q: What about the normalized growth (S. cerevisiae deletion strains, locus YNL197C, strain WHI3, hits give low values) of the same molecule?
A: 1.01

Q: And the normalized growth (S. cerevisiae deletion strains, locus YNL209W, strain ssb2, hits give low values)?
A: 0.994

Q: And the normalized growth (S. cerevisiae deletion strains, locus YNL224C, strain SQS1, hits give low values)?
A: 1.01

Q: What about the normalized growth (S. cerevisiae deletion strains, locus YNL233W, strain BNI4, hits give low values) of the same molecule?
A: 1.02

Q: What about the normalized growth (S. cerevisiae deletion strains, locus YNL248C, strain rpa49, hits give low values) of the same molecule?
A: 1.05

Q: What about the normalized growth (S. cerevisiae deletion strains, locus YNL250W, strain rad50, hits give low values) of the same molecule?
A: 0.93

Q: And the normalized growth (S. cerevisiae deletion strains, locus YNL271C, strain bni1, hits give low values)?
A: 0.967

Q: And the normalized growth (S. cerevisiae deletion strains, locus YNL298W, strain CLA4, hits give low values)?
A: 0.901 (active)

Q: What about the normalized growth (S. cerevisiae deletion strains, locus YNL307C, strain MCK1, hits give low values) of the same molecule?
A: 0.977

Q: What about the normalized growth (S. cerevisiae deletion strains, locus YNL322C, strain KRE1 (second series), hits give low values) of the same molecule?
A: 1.01

Q: What about the normalized growth (S. cerevisiae deletion strains, locus YNL322C, strain KRE1, hits give low values) of the same molecule?
A: 1.02

Q: What about the normalized growth (S. cerevisiae deletion strains, locus YNR049C, strain mso1, hits give low values) of the same molecule?
A: 1.01

Q: And the normalized growth (S. cerevisiae deletion strains, locus YNR052C, strain pop2, hits give low values)?
A: 0.983

Q: What about the normalized growth (S. cerevisiae deletion strains, locus YOL006C, strain TOP1, hits give low values) of the same molecule?
A: 1.03

Q: And the normalized growth (S. cerevisiae deletion strains, locus YOL012C, strain htz1)?
A: 0.735

Q: And the normalized growth (S. cerevisiae deletion strains, locus YOL147C, strain pex11, hits give low values)?
A: 0.973

Q: What about the normalized growth (S. cerevisiae deletion strains, locus YOR001W, strain rrp6, hits give low values) of the same molecule?
A: 0.964

Q: What about the normalized growth (S. cerevisiae deletion strains, locus YOR061W, strain CKA2, hits give low values) of the same molecule?
A: 1.01

Q: What about the normalized growth (S. cerevisiae deletion strains, locus YOR069W, strain VPS5, hits give low values) of the same molecule?
A: 1.02

Q: And the normalized growth (S. cerevisiae deletion strains, locus YOR070C, strain gyp1, hits give low values)?
A: 1.02

Q: What about the normalized growth (S. cerevisiae deletion strains, locus YOR080W, strain dia2, hits give low values) of the same molecule?
A: 1.01

Q: And the normalized growth (S. cerevisiae deletion strains, locus YOR083W, strain WHI5 (second series), hits give low values)?
A: 1.01

Q: And the normalized growth (S. cerevisiae deletion strains, locus YOR083W, strain WHI5, hits give low values)?
A: 1.04

Q: And the normalized growth (S. cerevisiae deletion strains, locus YOR106W, strain vam3, hits give low values)?
A: 1.05

Q: What about the normalized growth (S. cerevisiae deletion strains, locus YOR136W, strain idh2, hits give low values) of the same molecule?
A: 0.964

Q: What about the normalized growth (S. cerevisiae deletion strains, locus YOR144C, strain elg1, hits give low values) of the same molecule?
A: 0.982

Q: And the normalized growth (S. cerevisiae deletion strains, locus YOR184W, strain ser1, hits give low values)?
A: 0.979

Q: What about the normalized growth (S. cerevisiae deletion strains, locus YOR231W, strain MKK1, hits give low values) of the same molecule?
A: 0.89

Q: What about the normalized growth (S. cerevisiae deletion strains, locus YOR265W, strain rbl2, hits give low values) of the same molecule?
A: 1.01

Q: And the normalized growth (S. cerevisiae deletion strains, locus YOR270C, strain vph1, hits give low values)?
A: 1.03

Q: What about the normalized growth (S. cerevisiae deletion strains, locus YOR290C, strain snf2, hits give low values) of the same molecule?
A: 1.05

Q: And the normalized growth (S. cerevisiae deletion strains, locus YOR316C, strain cot1, hits give low values)?
A: 0.979

Q: And the normalized growth (S. cerevisiae deletion strains, locus YPL051W, strain arl3, hits give low values)?
A: 1.03

Q: And the normalized growth (S. cerevisiae deletion strains, locus YPL055C, strain LGE1, hits give low values)?
A: 0.959 and 1.03

Q: And the normalized growth (S. cerevisiae deletion strains, locus YPL078C, strain atp4, hits give low values)?
A: 1.06

Q: What about the normalized growth (S. cerevisiae deletion strains, locus YPL106C, strain sse1, hits give low values) of the same molecule?
A: 1.04

Q: What about the normalized growth (S. cerevisiae deletion strains, locus YPL240C, strain hsp82, hits give low values) of the same molecule?
A: 1

Q: What about the normalized growth (S. cerevisiae deletion strains, locus YPL241C, strain CIN2, hits give low values) of the same molecule?
A: 1.01

Q: And the normalized growth (S. cerevisiae deletion strains, locus YPL256C, strain CLN2, hits give low values)?
A: 0.926

Q: What about the normalized growth (S. cerevisiae deletion strains, locus YPR119W, strain clb2, hits give low values) of the same molecule?
A: 0.968

Q: What about the normalized growth (S. cerevisiae deletion strains, locus YPR141C, strain kar3, hits give low values) of the same molecule?
A: 0.957

Q: And the normalized growth (S. cerevisiae deletion strains, locus YPR163C, strain tif3, hits give low values)?
A: 0.96

Q: What about the normalized growth (S. cerevisiae deletion strains, locus YPR167C, strain met16, hits give low values) of the same molecule?
A: 0.977

Q: And the normalized growth (S. cerevisiae deletion strains, strain wtn01, hits give low values)?
A: 0.983

Q: And the normalized growth (S. cerevisiae strains, strain wild type, hits give low values)?
A: 1.01

Source: PubChem BioAssay AID1159580 (chemical genetic matrix, 2015)
